# Results reported in PubChem BioAssay (NCI).
# This is part of a sample that, as a whole, favours compounds with a hit. Of some 83,000 tested, about 20% had one in any assay.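 Cell lines were cultured in 96-well plates, exposed to a single compound concentration, and assessed for percent growth 48 hours later.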 Unmarked numbers belong to inactive results. Activity calls are given as the source filed them. Rule for the calls: active = growth percent below 10; inactive = the rest.
# Columns and labels:
# Experiment in all cases: NCI-60 one-dose screen, 48 h (100 = growth as untreated, 0 = no growth, -100 = all killed)
# Conditions in all cases: 10 µM
# T-47D breast = test system: T-47D breast
# BT-549 breast = test system: BT-549 breast
# MDA-MB-435 melanoma = test system: MDA-MB-435 melanoma
# SW-620 colon = test system: SW-620 colon
# MCF7 breast = test system: MCF7 breast
# HCT-116 colon = test system: HCT-116 colon
# HCC-2998 colon = test system: HCC-2998 colon
# KM12 colon = test system: KM12 colon
SMILES,growth (T-47D breast),growth (BT-549 breast),growth (MDA-MB-435 melanoma),growth (SW-620 colon),growth (MCF7 breast),growth (HCT-116 colon),growth (HCC-2998 colon),growth (KM12 colon)
CNS(=O)(=O)Oc1ccc(-c2sc3cc(OS(=O)(=O)NC)ccc3c2C(=O)c2ccc(OCCN3CCCCC3)cc2)cc1,60.8%,73.7%,70%,65.1%,30.5%,33.4%,93.8%,80.2%
COc1cc(NC(=O)C2=C(N3CCOCC3)/C(=C/c3ccc(Cl)cc3)CC2)cc(OC)c1OC,71.1%,103%,75.3%,100%,73.3%,65.7%,,97.3%
C#C[C@]1(O)CCC2C3CCc4cc(OC5CCCC5)ccc4C3CC[C@@]21C (stereo partly specified),84%,105%,94.8%,53.4%,74.3%,68.6%,74.1%,34.1%
CC(C1=C(CN(C(=O)Cc2cn(-c3ccccc3)nc2-c2ccc(Cl)cc2)C(C)C)Cc2ccccc21)c1ccccn1 (stereo unspecified),40.6%,88%,70.1%,75.8%,41.2%,31.9%,68%,54.8%
NC1=NC(c2ccccc2)C2=C(N1)/C(=C/c1ccccc1)CCC2 (stereo unspecified),93.1%,112%,36.8%,72.8%,38.6%,-53.1% (active),48.5%,47%
CCn1c2ccc(O)cc2c2c(C)c3c[n+](C)ccc3c(C)c21,-6.62% (active),-13% (active),64.9%,41.3%,16.7%,33.9%,35.1%,21.5%
O=c1c(Br)ccc(Br)cc1Br,-44.1% (active),98.4%,-40.1% (active),-46.5% (active),-22.6% (active),-88.1% (active),,-47% (active)
CCOC(=O)c1sc2ncnc(Nc3ccc4c(cnn4C(=O)Nc4ccc(C)c(Cl)c4)c3)c2c1C,101%,102%,100%,102%,87.8%,88.9%,94.1%,95.4%
COC(=O)CC[C@@H](C)[C@H]1CC[C@H]2[C@@H]3CC[C@@H]4C[C@H](O)CC[C@]4(C)[C@H]3C[C@H](O)[C@]12C,89.2%,96.4%,118%,107%,84.8%,86.7%,,102%
C[C@]12CC[C@@H]3c4ccc(O)cc4CC[C@H]3[C@@H]1CC[C@@H]2NS(=O)(=O)c1ccc(C(F)(F)F)cc1,25%,59%,22.3%,69.7%,2.42% (active),18.5%,60.4%,47.5%
COc1ccc(N=Nc2cc(OC)c(OC)c(OC)c2)cc1,58.8%,89.7%,67.6%,79.8%,63.6%,80.5%,81.4%,81.7%
COc1ccc(-c2cc(-c3ccccc3)nc(SCCCCCCC(=O)NO)n2)cc1,33.5%,85.4%,35.5%,22.6%,30.4%,25.1%,79.4%,60.3%
COc1ccc2c(c1)C(=O)/C(=C/c1cccc(OCC(=O)c3ccc([N+](=O)[O-])cc3)c1)CO2,50.3%,-34.5% (active),24.4%,-89% (active),-35.9% (active),-74.2% (active),,-87.9% (active)
O=C(c1ccccc1)N(C(=O)c1ccccc1)N1CCCC1,99.9%,105%,116%,100%,105%,106%,,107%
Cc1cc(=O)n2nnc3cc(C(F)(F)F)ccc3n12,116%,127%,99.4%,118%,120%,103%,104%,105%
COc1ccc2nc(Cl)c(Cn3nnc(Cc4ccccc4)n3)cc2c1,2.44% (active),20.3%,29.3%,66.4%,27.9%,29.2%,59%,36.5%

SMILES,growth (T-47D breast),growth (BT-549 breast),growth (MDA-MB-435 melanoma),growth (SW-620 colon),growth (MCF7 breast),growth (HCT-116 colon),growth (HCC-2998 colon),growth (KM12 colon)
CCCCN(CCCC)C(=O)[C@H](CC)[C@@H]1CC[C@@H](C)[C@@H]([C@H](C)[C@@H](O)[C@@H](C)C(=O)[C@H](CC)C2O[C@]3(C=C[C@@H](O)[C@]4(CC[C@@](C)([C@H]5CC[C@](O)(CC)[C@H](C)O5)O4)O3)[C@H](C)C[C@@H]2C)O1 (stereo partly specified),5.04% (active),8.46% (active),4.48% (active),9.41% (active),-14.1% (active),2.55% (active),2.49% (active),20.6%
O=C(COc1cccc(/C=C2\CSc3ccccc3C2=O)c1)c1ccc(Cl)cc1,57.8%,-77.5% (active),-14.8% (active),-100% (active),-89.2% (active),-57.8% (active),,-80.3% (active)
O=S(=O)(Oc1ccc(-c2ccc3sccc3c2)cc1)c1ccc(F)cc1,96%,102%,93.5%,93.5%,84.8%,102%,86.8%,104%
COc1cc(C(=O)/C=C/c2c[nH]c3ccccc23)cc(OC)c1OC,63.2%,-9.31% (active),7.59% (active),37.3%,12.5%,12.2%,19.6%,11.5%
O=C(Nc1ccc(NS(=O)(=O)c2ccc(F)cc2)cc1)C12CC3CC(CC(C3)C1)C2,76.2%,93.8%,95.9%,99.4%,78%,97.8%,96.4%,99.4%
CC(C)CCN(CCC(C)C)CC(=O)Nc1ccc(S(=O)(=O)c2ccc(NC(=O)CN(CCC(C)C)CCC(C)C)cc2)cc1,52.7%,42.2%,65.7%,-1.98% (active),15.3%,-54.2% (active),95.8%,54.5%
COc1ccc(-c2nnc(SCC(=O)Nc3ccc(C(=O)/C=C/c4ccccc4)cc3)n2-c2ccccc2)cc1OC,72.9%,92.8%,86.1%,66.4%,36.4%,17%,110%,91.7%
O=S(=O)(Oc1ccc(-c2ccc3sccc3c2)cc1)c1ccccc1,102%,101%,97.5%,100%,77.5%,105%,93.4%,110%
CNC(=O)c1c(I)c(NC(C)=O)c(I)c(C(=O)O)c1I,117%,113%,103%,102%,108%,121%,106%,109%
CCCCN1C(=O)CC(SC2CC(=O)N(CCCC)C2=O)C1=O (stereo unspecified),106%,104%,108%,110%,102%,105%,,107%
Cc1cc(=O)n2nnc3cc(Cl)c(Cl)cc3n12,76.3%,114%,103%,23.4%,96.3%,91.8%,108%,109%
COc1cc(/C=C/c2cc(/C=C/c3ccc(O)c(OC)c3)n(C(=O)Nc3ccc(C)cc3)n2)ccc1O,5.65% (active),-23% (active),-1.64% (active),8.12% (active),6.3% (active),1.6% (active),2.19% (active),-1.13% (active)
CCN(CC)CC(=O)N(CC)c1ccc(C)c(Cl)c1,90.3%,98.1%,103%,97.3%,98.6%,98.7%,102%,97.9%
CC[C@@H](C(=O)[C@@H](C)[C@@H](O)[C@H](C)[C@@H]1O[C@@H]([C@@H](CC)C(=O)O)CC[C@@H]1C)C1O[C@]2(C=CC(=O)[C@]3(CC[C@@](C)([C@H]4CC[C@](O)(CC)[C@H](C)O4)O3)O2)[C@H](C)C[C@@H]1C (stereo partly specified),26.1%,34.2%,21%,35.2%,11.2%,32.6%,36.1%,36%
Cc1cc(CC(C)CC(C)(C)C)n(O)c(=O)c1 (stereo unspecified) (tested in a mixture with another compound),28.1%,29.4%,22.2%,34.4%,17.5%,22.9%,57.5%,27.4%
